CHX counter-1 – counter-screen hit for Shiga toxin inhibitors, cycloheximide. cell reporter, cycloheximide protein synthesis inhibition counterscreen. max response, %. hit rate 12% among 300,000. AID 2314; in the data active = max response mostly above about 13%, no sharp cut-off; inactive = mostly below about 14%; note: read at 38.3 µM for the half of the compounds with a filed dose; 0% is about no effect
Shiga inhibitor – inhibitors of Shiga toxin in Vero cells. Vero cells, Shiga toxin protein synthesis inhibition reporter. inhibition, % at 38.7 µM. hit rate 9.2% among 290,000. AID 2315; in the data active = inhibition mostly above about 28%, no sharp cut-off; inactive = mostly below about 43%; note: 0% is about no effect
SARS PLP yeast – inhibitors of SARS-CoV papain-like protease in yeast. S. cerevisiae expressing SARS-CoV PLpro, growth rescue. Potency, µM (top dose mostly 32.9 µM), without a hit: at the highest dose activity, positive = growth rescue, most hits filed as activators. hit rate 0.19% among 330,000; note: potency is the fitted concentration of half-maximal effect; 0% is about no effect; nearly all actives have a fitted effect of over 55% in size
NS1 function inh – blocks influenza NS1 protein function | hit rate 0.4% among 270,000 | Potency, µM (doses to about 46.1 µM), for the others: at the top dose activity, positive = more growth | AID 2326; note: potency is the fitted concentration of half-maximal effect; actives are rising curves; nearly all actives have a fitted effect of over 50% in size
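S. cerevisiae expressing influenza A NS1, grown in glucose, washed, then diluted 1:100 into pH 6.0 -URA galactose medium with 23 nl compound. Growth recovery read as OD600; NS1-free strain serves as control.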
CHX counter-2 – affects protein synthesis reporter in cycloheximide counter-screen; shares compounds with Shiga inhibitor; Cycloheximide counterscreen, protein synthesis reporter, Shiga toxin assay; Potency, µM (doses to about 38.3 µM), for the others: at the highest dose activity (activation), actives largely listed as activators; hit rate 3% among 510; AID 2318; note: potency is the fitted concentration of half-maximal effect; 0% is about no effect
* hit, by the source's call; i = inactive; ? = inconclusive; . = not tested or not shown; + = active, no number; [ ] = dose if it differs, or a comment. Shown are actives, neighbours in structure and some others; about 12% of the full set was active somewhere. Unless noted, calls come from the whole dose curve.

SMILES	CHX counter-1	Shiga inhibitor	SARS PLP yeast	NS1 function inh	CHX counter-2
CCCNC(=S)Nc1ccc(Oc2ccccc2)cc1	17.4	-5.3	-10.4%	-108.1%	.
CN1CCN(C(=O)c2ccc(-n3cccc3)cc2)CC1	8.3	31.8*	-6.8%	0.2%	3.4%
O=C(CCS(=O)(=O)c1cccs1)Nc1ccc(C(=O)NCc2cccs2)cc1	7.4	28.9*	-2.7%	-13.7%	-2.4%
CSc1nc(SCCO)c2sc3nc(-c4ccco4)c4c(c3c2n1)CC(C)(C)OC4	-5.4	80.6*	7.4%	0.9%	-1.7%
COc1ccccc1CNC(=O)Cn1cc([N+](=O)[O-])ccc1=O	-2.6	50.3*	-8.2%	-0.5%	-1.6%
COCCNC(=S)NN=C1CCCCCC1	8.1	25.2	1.6%	3.5%	.
COc1ccc([N+](=O)[O-])cc1N(CC(=O)Nc1ccccc1C(=O)NC(C)C)S(C)(=O)=O	1.1	-11.0	-0.3%	2.6%	.
CCCC(=O)Nc1cnc(NC(=O)c2cccc(F)c2)cc1C	3.6	66.8*	-12.6%	-1.4%	1.59µM*
COc1ccccc1NC(=O)Cn1c([N+](=O)[O-])cnc1C	-1.8	-4.4	2.4%	0.9%	.
COc1cccc(C(C(=O)NC2CCCC2)N(C(=O)c2ccco2)C2CC2)c1OC (centres undefined)	-1.6	35.2*	2.8%	0.9%	1.8%
COc1ccc(CCN2CC(C(=O)N(C)Cc3c(C)n[nH]c3C)CCC2=O)cc1 (centres undefined)	-3.5	-0.9	1.4%	4.7%	.
CCC(C(=O)OCC(=O)NC(=O)NC(C)(C)C)c1ccccc1 (centres undefined)	7.0	1.8	-6.1%	4.1%	.
Cc1c(O)nc2sc3ccccc3n2c1=O	-2.0	5.8	-0.3%	-1.3%	.
O=C(NCCC1=CCCCC1)C1CCN(S(=O)(=O)c2cccc3cccnc23)CC1	8.9	+	1.0%	-13.0%	2.6%
Cc1ccc(-c2nc3ccccc3o2)cc1NC(=S)NC(=O)/C=C/c1ccco1	14.1	-6.1	1.2%	21.7%	.
COc1cc(C(=O)N2CCN(c3ccccc3)CC2)c([N+](=O)[O-])cc1OC	-1.7	-7.5	1.9%	1.2%	.
CC1CCc2cc(F)ccc2N1C(=O)CCl (centres undefined)	19.2	-10.3	2.2%	.	.
CC(C)(C)C(=O)Nc1ccc(NC(=O)c2ccco2)nc1	-11.8	-27.9	-1.9%	-9.6%	.
COc1cccc(CNc2nc3ccccc3n2C(C)C)c1O	8.9	15.8	-0.1%	-2.1%	.
COC(=O)c1ccc(COc2ccc(C3C4=C(CCCC4=O)Nc4onc(C)c43)cc2)cc1 (centres undefined)	6.6	47.0*	-4.9%	-7.6%	?
COc1ccc(C)cc1NC(=O)c1ccc(S(=O)(=O)N2CCCCC2)cc1	5.1	25.2*	-3.9%	0.6%	-1.8%
COc1ccc(Cc2n[nH]c(=S)o2)cc1	-2.8	-3.6	11.6%	5.9%	.
CCc1cccc(Nc2c([N+](=O)[O-])cc(C(=O)N3CC(=O)Nc4ccccc43)cc2[N+](=O)[O-])c1	-2.5	-13.4	18.3%	21.6%	.
O=C(Nc1ccc2oc(-c3ccccc3)nc2c1)c1ccc2c(c1)OCCO2	14.7	42.9*	-2.5%	-52.1%	?
Cc1cccc(C(=O)NNC(=O)c2ccccc2)c1	8.0	+	21.1%	2.2%	?
SMILES	CHX counter-1	Shiga inhibitor	SARS PLP yeast	NS1 function inh	CHX counter-2
COC(=O)N/N=C/c1cn(CCOc2ccccc2)c2ccccc12	45.6*	78.2*	-6.0%	-5.3%	.
CC(=O)c1ccc(NC(=O)C(C)Sc2nnc(C3CCCCC3)o2)cc1 (centres undefined)	6.3	46.9*	0.5%	-12.8%	-2.1%
O=C(CSc1nnc2c(n1)[nH]c1ccccc12)Nc1ccc(S(=O)(=O)Nc2ncccn2)cc1	-1.5	24.3	1.3%	.	.
O=C(O)C/C(=C\c1cc(Br)cs1)c1nc2ccccc2o1	9.7	39.7*	-1.8%	-105.1%	2.6%
CCC(=O)Nc1ccc(C(=O)NNC(=O)c2ccccc2)cc1	0.6	31.8*	0.5%	-1.8%	1.0%
Cc1ccc(NC(=O)c2c(C)noc2C)cc1	-2.2	-20.6	-2.0%	0.2%	.
Cc1nnc(N2C(=O)C(=O)/C(=C(/O)c3ccc4c(c3)OCCO4)C2c2ccc([N+](=O)[O-])cc2)s1 (centres undefined)	7.6	43.6*	-3.3%	?	-0.7%
CC(=O)c1cccc(NC(=O)c2ccc(NC(=O)CCS(=O)(=O)c3cccs3)cc2)c1	-5.7	32.8*	-2.6%	8.8%	1.7%
CON(C)S(=O)(=O)c1cccc(C(=O)NC2CCSc3ccccc32)c1 (centres undefined)	3.7	76.9*	2.5%	-13.4%	-3.7%
CCOc1ccc2nc(SCC(=O)NC3CCCCC3)[nH]c2c1	-3.4	43.8*	-0.7%	-2.8%	-1.2%
N#Cc1ccc2c(c1)C[C@]1(c3ccsc3)Oc3c(c(=O)oc4ccc(F)cc34)C2O1	-4.2	i	-18.5%[6.58 µM]	14.8%	.
CC1CCc2c(sc(NC(=O)c3ccc(N4C(=O)CCC4=O)cc3)c2C(N)=O)C1 (centres undefined)	.	.	-8.8%	.	.
O=C(COc1ccc(Br)cc1CNCCc1ccccc1)NCc1ccccc1	11.8	40.0*	-0.7%	-3.4%	2.3%
COc1cccc(N2CC(O)=C(c3nc4ccccc4s3)C2=N)c1	32.8*	54.3*	0.8%	-3.2%	.
O=[N+]([O-])c1ccccc1OCC(O)CNC1CCCC1 (centres undefined)	-2.3	-2.7	5.8%	-61.2%	.
C=CCn1c(=S)[nH]c2cc(-c3ccccc3)sc2c1=O	-0.3	38.8*	0.5%	?	?
COc1ccc(Cl)cc1N1Cc2ccccc2C1	-3.5	-3.4	0.7%	11.7%	.
CC(=O)c1ccc(NC(=O)COC(=O)/C=C/c2cccs2)cc1	.	.	-34.3%	.	.
Cc1cc(C)cc(CN2C(=O)NC3(CCCCCC3)C2=O)c1	11.4	16.9	0.2%	-3.7%	.
COc1ccc2cc(C(=O)NCc3ccccc3)[nH]c2c1	12.1	31.3*	-0.9%	0.4%	?
CCOC(=O)C1=CN(Cc2ccco2)S(=O)(=O)NC1c1ccc(C(F)(F)F)cc1 (centres undefined)	.	.	-6.3%	.	.
O=C(/C=C/c1ccc(Cl)cc1)NCc1cccs1	53.2*	91.7*	-17.5%	-6.1%	.
COc1cccc(Nc2nc(NCCO)c3ccccc3n2)c1	9.7	50.2*	-10.5%	-6.0%	1.4%
O=C(c1cccnc1)c1cc2ccccc2[nH]1	2.7	+	6.0%	-14.1%	5.5%
CCN1CCN(C(=O)c2ccc3c(=O)n(CCC4=CCCCC4)c(=O)[nH]c3c2)CC1	10.7	29.0*	-1.8%	-6.7%	?
SMILES	CHX counter-1	Shiga inhibitor	SARS PLP yeast	NS1 function inh	CHX counter-2
CCCC[C@]12Cc3ccccc3[C@H](O1)C1=C(O2)C(=O)c2ccccc2C1=O	-1.0	i	2.3%[6.58 µM]	-8.8%	.
CS(=O)(=O)c1ccccc1-c1nc(-c2cccc(Cl)c2)no1	9.4	17.4	-3.3%	.	.
Cc1cccc(C(=O)O/N=C(\N)c2ccccn2)c1	-5.8	-6.0	-8.7%	-35.3%	.
COc1ccc(C2=NOC(C(=O)NC(C)C)C2)cc1 (centres undefined)	1.9	25.9*	4.9%	0.6%	0.7%
CC1CCCCC1NC(=O)CCCN1C(=O)c2ccccc2C1=O (centres undefined)	.	.	-1.4%	.	.
CC1(C)OC(=O)C(=NNc2ccccc2)C(=O)O1	8.4	35.8*	3.9%	-9.0%	2.1%
CNc1oc(-c2ccc(Cl)cc2)nc1C#N	36.7*	177.7*	-11.6%	2.0%	.
O=C(CNC(=O)c1ccccc1)c1ccccc1	.	.	2.1%	.	.

Screening results from PubChem.
